Assay results as given in ChEMBL document CHEMBL3988442, “University of Dundee, Small-Polar-MMV Screening Library” (2021).
For some assays here: Entries with a potency or affinity are not part of this list.

Columns and labels:
Design in all cases: scale not given: direction of the effect not stated beside the values
[1] = target: Protein translocase subunit SecA (Escherichia coli (strain K12)) (UniProt P10408); experiment: Assay to Identify E. coli SecA ATPase Inhibitors; assay type: functional; settings: 30 µM
[2] = target: T1, Ubiquitin-activating enzyme e1, putative (Leishmania donovani (strain BPK282A1)) (UniProt E9BSI1); experiment: Leishmania donovani Ubiquitin Activating Enzyme (LdE1); assay type: functional; settings: 30 µM
T1 sequence (whole entry): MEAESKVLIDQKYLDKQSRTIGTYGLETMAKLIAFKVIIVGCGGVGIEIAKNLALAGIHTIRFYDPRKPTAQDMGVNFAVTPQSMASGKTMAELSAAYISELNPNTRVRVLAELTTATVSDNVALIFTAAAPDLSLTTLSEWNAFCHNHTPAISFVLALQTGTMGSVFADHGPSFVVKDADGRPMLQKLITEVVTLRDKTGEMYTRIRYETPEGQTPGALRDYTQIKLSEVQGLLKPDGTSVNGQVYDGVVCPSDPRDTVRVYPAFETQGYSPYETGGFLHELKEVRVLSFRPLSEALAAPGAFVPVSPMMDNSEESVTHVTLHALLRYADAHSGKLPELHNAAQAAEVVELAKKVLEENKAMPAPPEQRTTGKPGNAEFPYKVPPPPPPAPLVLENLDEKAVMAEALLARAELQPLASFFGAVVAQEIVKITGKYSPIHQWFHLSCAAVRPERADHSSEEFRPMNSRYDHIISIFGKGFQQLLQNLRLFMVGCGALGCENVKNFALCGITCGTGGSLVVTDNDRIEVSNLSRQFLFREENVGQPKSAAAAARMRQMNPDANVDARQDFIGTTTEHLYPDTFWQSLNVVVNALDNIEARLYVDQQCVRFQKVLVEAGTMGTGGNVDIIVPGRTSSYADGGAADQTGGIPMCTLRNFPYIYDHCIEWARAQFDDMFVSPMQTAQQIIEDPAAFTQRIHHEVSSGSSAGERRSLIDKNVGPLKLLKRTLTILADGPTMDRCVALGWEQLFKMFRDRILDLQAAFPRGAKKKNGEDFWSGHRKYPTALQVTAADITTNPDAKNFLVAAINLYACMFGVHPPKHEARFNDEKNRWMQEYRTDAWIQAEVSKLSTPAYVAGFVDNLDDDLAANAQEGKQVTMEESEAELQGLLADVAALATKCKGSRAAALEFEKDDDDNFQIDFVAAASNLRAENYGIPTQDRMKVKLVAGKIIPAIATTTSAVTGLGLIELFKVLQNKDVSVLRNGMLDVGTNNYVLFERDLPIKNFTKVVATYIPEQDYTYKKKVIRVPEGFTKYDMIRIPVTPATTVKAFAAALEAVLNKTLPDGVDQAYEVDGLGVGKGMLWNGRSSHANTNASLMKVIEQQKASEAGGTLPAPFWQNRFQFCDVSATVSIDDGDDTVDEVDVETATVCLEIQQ

[3] = target: AMP-activated protein kinase, AMPK (Homo sapiens) (UniProt P54646+O43741+P54619+Q9UGJ0+Q9Y478+Q13131+Q9UGI9); experiment: AMP-dependent Kinase enzyme assay. An in vitro enzyme assay that detects ADP turnover that is directly proportional to AMPK activity. This uses naive AMPK that is activated during the assay with MK-8722; assay type: functional; settings: 30 µM
[4] = target: Sialic acid-binding Ig-like lectin 9 (Homo sapiens) (UniProt Q9Y336); experiment: Hs-Siglec9 ALPHAscreen SOP 20170721; settings: 10 µM
[5] = system: Trypanosoma cruzi; experiment: Trypanosoma cruzi phosphomannomutase and mannose-1-phosphate guanylyltransferase assay; assay type: functional; settings: 10 µM
[6] = target: T2, Arginase-2, mitochondrial (Homo sapiens) (UniProt P78540); experiment: in vitro enzyme assay to detect the production of urea directly proportional to the activity of Arginase II; assay type: functional; settings: 33.3 µM; also: in the data most compounds retested in dose-response had high values
T2 sequence (whole entry): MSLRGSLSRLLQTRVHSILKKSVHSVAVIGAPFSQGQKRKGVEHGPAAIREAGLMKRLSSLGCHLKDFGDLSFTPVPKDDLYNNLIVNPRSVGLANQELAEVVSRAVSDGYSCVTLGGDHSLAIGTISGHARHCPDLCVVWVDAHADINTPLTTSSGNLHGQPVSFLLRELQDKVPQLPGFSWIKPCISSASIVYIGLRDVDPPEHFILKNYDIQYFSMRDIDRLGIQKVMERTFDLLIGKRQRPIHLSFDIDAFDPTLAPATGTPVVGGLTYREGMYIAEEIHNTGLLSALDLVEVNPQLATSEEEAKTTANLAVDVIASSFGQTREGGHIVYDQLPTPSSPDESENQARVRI

[7] = target: T3, Proteasome subunit beta (Trypanosoma cruzi) (UniProt O96673); experiment: Trypanosoma cruzi proteasome chymotrypsin-like activity (TcProtChymo) assay.; also: in the data most compounds retested in dose-response had high values; assay type: functional; settings: 9.37 µM
T3 sequence (whole entry): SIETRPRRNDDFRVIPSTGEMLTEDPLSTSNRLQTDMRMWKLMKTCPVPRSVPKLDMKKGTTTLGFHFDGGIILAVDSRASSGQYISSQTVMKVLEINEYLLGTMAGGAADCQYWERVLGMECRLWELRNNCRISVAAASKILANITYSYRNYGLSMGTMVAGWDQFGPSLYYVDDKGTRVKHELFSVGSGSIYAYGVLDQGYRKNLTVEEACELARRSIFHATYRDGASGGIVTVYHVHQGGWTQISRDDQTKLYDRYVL

[8] = species: Homo sapiens; experiment: To identify inhibition of the IFN signalling (Jak-Stat) pathway via expression of an eGFP reporter gene under the control of an IFN-stimulated response element (ISRE) containing MxA promoter.; assay type: functional; settings: 30 µM
[9] = target: T4, Tyrosyl-tRNA synthetase, putative (Trypanosoma cruzi (strain CL Brener)) (UniProt Q4DSP6); experiment: Trypanosoma cruzi tyrosyl tRNA synthetase (TcYRS) _High Tyrosine SOP; assay type: functional; settings: 30 µM; also: in the data most compounds retested in dose-response had high values
T4 sequence (whole entry): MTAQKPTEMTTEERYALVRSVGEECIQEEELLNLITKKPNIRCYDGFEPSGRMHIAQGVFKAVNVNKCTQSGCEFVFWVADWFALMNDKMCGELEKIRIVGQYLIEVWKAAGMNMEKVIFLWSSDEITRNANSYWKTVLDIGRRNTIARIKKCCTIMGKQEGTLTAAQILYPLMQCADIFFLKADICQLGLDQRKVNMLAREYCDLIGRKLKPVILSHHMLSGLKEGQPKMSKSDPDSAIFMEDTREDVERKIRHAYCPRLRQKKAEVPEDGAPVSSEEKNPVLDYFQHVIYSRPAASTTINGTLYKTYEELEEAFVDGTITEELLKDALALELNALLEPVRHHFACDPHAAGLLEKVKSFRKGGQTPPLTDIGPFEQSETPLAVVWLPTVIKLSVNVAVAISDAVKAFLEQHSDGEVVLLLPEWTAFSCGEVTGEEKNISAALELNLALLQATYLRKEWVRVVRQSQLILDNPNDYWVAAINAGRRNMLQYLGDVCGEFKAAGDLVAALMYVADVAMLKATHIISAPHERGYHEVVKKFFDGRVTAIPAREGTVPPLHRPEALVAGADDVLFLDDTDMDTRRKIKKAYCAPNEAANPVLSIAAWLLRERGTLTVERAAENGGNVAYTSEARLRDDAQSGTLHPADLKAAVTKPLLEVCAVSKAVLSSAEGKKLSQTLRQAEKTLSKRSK

[10] = target: T4, Tyrosyl-tRNA synthetase, putative (Trypanosoma cruzi (strain CL Brener)); experiment: Trypanosoma cruzi tyrosyl tRNA synthetase (TcYRS) SOP; assay type: functional; settings: 30 µM
[11] = target: Chromo domain-containing protein 1 (Saccharomyces cerevisiae (strain ATCC 204508 / S288c) (Baker's yeast)) (UniProt P32657); experiment: ScCHD-1 Enzyme Inhibition Assay; assay type: functional; settings: 30 µM; also: in the data most compounds retested in dose-response had high values
Chain of Chromo domain-containing protein 1 (Saccharomyces cerevisiae (strain ATCC 204508 / S288c) (Baker's yeast)) (P32657 whole entry, the tested form may be a part): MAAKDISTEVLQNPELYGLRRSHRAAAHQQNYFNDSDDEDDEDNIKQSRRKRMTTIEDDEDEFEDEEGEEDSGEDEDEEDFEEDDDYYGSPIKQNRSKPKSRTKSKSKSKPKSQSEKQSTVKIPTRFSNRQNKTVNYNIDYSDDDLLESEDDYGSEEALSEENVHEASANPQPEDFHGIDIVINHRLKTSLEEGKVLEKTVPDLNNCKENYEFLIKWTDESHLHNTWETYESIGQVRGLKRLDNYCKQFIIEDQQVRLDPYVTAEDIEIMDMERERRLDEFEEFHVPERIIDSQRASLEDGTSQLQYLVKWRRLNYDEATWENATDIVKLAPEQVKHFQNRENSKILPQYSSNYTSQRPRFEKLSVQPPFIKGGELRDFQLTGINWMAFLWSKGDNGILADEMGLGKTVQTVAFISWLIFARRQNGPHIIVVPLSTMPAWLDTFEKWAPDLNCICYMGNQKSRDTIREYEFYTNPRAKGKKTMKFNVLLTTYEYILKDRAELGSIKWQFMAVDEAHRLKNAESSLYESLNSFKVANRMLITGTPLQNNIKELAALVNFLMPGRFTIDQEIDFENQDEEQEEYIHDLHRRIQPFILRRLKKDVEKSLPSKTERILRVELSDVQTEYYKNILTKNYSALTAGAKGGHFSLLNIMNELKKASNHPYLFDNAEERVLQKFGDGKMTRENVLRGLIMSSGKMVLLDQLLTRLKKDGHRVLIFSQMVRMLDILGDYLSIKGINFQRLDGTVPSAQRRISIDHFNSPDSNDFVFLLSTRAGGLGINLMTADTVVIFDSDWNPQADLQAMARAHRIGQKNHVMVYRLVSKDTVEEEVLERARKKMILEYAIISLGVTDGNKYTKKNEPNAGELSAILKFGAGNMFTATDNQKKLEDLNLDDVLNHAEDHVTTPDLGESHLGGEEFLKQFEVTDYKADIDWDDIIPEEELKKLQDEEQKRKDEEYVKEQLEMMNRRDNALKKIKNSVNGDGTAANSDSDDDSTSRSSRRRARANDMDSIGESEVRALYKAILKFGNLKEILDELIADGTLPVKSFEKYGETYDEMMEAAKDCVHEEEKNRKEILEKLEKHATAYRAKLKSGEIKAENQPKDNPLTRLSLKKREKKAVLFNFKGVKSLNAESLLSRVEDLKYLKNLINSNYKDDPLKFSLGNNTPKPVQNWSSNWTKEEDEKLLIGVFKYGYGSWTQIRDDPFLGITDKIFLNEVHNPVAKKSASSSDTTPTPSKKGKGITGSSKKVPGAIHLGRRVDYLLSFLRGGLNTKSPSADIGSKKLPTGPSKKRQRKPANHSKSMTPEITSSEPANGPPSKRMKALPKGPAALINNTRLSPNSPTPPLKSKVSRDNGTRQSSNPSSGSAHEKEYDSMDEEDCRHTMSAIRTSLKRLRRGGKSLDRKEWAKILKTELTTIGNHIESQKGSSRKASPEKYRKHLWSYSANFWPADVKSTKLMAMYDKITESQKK

Chain of Protein translocase subunit SecA (Escherichia coli (strain K12)) (P10408 whole entry): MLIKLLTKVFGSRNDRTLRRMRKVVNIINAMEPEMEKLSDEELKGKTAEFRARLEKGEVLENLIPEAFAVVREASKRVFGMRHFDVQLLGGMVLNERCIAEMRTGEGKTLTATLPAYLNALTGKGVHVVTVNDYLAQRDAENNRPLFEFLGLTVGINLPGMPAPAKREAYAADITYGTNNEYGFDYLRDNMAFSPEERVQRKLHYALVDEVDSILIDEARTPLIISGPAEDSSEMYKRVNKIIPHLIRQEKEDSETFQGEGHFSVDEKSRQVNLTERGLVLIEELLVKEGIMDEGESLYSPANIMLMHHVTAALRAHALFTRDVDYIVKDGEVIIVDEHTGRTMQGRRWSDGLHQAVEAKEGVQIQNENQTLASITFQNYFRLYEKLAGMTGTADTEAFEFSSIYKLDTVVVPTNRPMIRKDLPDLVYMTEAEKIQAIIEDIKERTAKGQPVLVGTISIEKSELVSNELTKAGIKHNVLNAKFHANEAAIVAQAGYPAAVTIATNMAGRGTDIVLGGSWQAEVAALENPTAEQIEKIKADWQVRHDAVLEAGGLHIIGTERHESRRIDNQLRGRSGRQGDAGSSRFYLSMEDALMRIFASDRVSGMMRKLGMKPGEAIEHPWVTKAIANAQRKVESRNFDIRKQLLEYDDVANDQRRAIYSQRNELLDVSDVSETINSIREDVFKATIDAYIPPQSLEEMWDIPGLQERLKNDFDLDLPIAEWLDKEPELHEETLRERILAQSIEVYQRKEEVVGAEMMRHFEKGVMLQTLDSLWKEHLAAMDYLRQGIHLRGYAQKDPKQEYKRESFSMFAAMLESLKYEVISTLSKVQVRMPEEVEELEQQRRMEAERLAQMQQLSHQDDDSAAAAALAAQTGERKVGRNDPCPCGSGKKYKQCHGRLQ
Chain of Sialic acid-binding Ig-like lectin 9 (Homo sapiens) (Q9Y336 whole entry): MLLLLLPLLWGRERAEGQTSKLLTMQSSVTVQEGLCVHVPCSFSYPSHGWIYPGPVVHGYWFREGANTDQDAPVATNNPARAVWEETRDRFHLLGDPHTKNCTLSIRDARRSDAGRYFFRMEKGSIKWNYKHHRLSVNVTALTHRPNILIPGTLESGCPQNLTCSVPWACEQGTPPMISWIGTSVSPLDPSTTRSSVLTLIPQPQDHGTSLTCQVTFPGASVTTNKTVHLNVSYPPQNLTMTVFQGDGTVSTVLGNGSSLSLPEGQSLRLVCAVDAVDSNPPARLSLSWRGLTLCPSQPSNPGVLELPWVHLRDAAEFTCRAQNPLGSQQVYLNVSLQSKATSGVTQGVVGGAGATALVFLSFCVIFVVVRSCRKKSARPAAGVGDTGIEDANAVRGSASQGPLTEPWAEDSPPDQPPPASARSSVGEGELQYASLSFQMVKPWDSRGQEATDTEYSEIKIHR

Compound	Percent Effect [1] [%]	Percent Effect [2] [%]	Percent Effect [3] [%]	Percent Effect [4] [%]	Percent Effect [5] [%]	Percent Effect [6] [%]	Percent Effect [7] [%]	Percent Effect [8] [%]	Percent Effect [9] [%]	Percent Effect [10] [%]	Percent Effect [11] [%]
Cc1ccc(C2CSCCN2C(=O)c2ccsc2)o1 (configuration not stated)	-7.12	8.11	5.16	3.24	-1.66	4.22	8.15	-0.446	1.07	6.17	-3.21
CCN(C)c1ncnc2c1CCN(C(=O)N1CCCC1)CC2	1.86	10.7	-0.0235	0.87	-8.88	-54.7	17.6	-9.36	4.17	15	-5.04
CC(C)n1ccc(-c2cc(C(=O)N3CCCC3)c3ccccn23)n1	2.31	13.5	128	-12.1	-4.79	0.319	3.69	65.6	-1.08	-2.56	-12
COc1ccc(F)cc1C(C(=O)O)N1CCSCC1 (configuration not stated)	-2.63	8.11	-2.63	20.8	1.66	18.6	6.95	-10	8.6	18.5	-1.27
COc1cccc(CN(C)C(=O)CN2CC(n3nc(C)cc3C)C2)c1	-0.578	-73.7	0.521	-5.84	1.27	1.18	24.3	23.1	26.6	39	-4.54
Cc1cc(-c2cnc(NCc3cccnc3)nc2C(C)C)on1	-6.62	2.67	40.6	-1.45	-3.74	-2.1	3.79	56.7	1.06	1.28	-1.52
COc1ccc(CCN2CCCC(CN(C)Cc3ccc(C)o3)C2)cc1 (configuration not stated)	-1.16	0	-4.07	31.8	5.18	4.71	0.772	11.1	5.38	11.1	0.528
CCS(=O)(=O)c1ccccc1C(=O)NCc1ccnc(N(C)C)c1	-2.2	28.6	-10.1	2.33	2.62	4.27	14	4.01	9.71	24.4	-10.5
Cc1cnn(CC2CN(Cc3nnc(C4CC4)o3)CCO2)c1 (configuration not stated)	-7.99	5.41	87.3	7.35	-4.18	-4.99	-1.26	8.17	1.98	3.66	7.2
COc1cccc(CN2CCCCCC2c2cccs2)c1O (configuration not stated)	-0.394	0	-1.74	-0.0415	-3.65	4.52	15.8	21.7	-1.06	8.97	-5.25
Cc1ccc(NC2CCN(C(=O)Cc3cccc(F)c3)CC2)nn1	-1.31	21.6	-15.1	7.97	7.83	-12	6.67	6.31	9.36	28.4	-10.9
CNc1nc(CNC(=O)Nc2cccc(F)c2)cs1	-4.85	8.11	-3.94	12.7	-1.39	-4.99	1.62	1.99	5.94	6.1	8.34
CN(C)C(=O)COC[C@]12COC[C@H]1CN(CC1CCC1)C2	1.38	2.7	-10.5	19.2	4.79	6.7	7.12	8.3	2.15	3.7	-9.34
O=C(c1ccncc1F)N1CCc2ncnc(-c3ccncc3)c2CC1	-6.29	5.41	-2.05	-1.21	-5.38	-0.955	10.7	14	1.08	7.69	0.761
CC(C)c1n[nH]c(C2CN(C(=O)c3cccc4cn[nH]c34)CCO2)n1 (configuration not stated)	-1.73	7.89	4.13	11.6	2.33	1.8	4.32	4.21	2.46	6.17	-0.736
CC1CCN(Cn2nc(-c3ccc(F)cc3)oc2=O)CC1	-2.94	18.2	4.52	-5.3	-7.12	2.13	6.42	33	5.83	7.32	-12.6
Cc1nn(CCO)c(C)c1CNC1CCc2c(Cl)cccc21 (configuration not stated)	-3.63	8	-5.26	16.9	8.67	46.9	0.174	8.33	1.64	8.64	-14.3
Cc1ccc(C(=O)NCC2(O)CCOCC2)cc1Br	-4.53	5.41	0.131	12.8	-0.772	-2.38	7.07	19	4.76	7.32	-2.67
O=C1CC(c2ccccc2)c2snc(C(=O)O)c2N1 (configuration not stated)	-3.07	6.67	-2.59	-2.64	2.95	20.9	29.4	1.29	3.17	7.69	-12
CN(C)C(=O)N1CCOCC2(CCN(c3ncccn3)C2)C1 (configuration not stated)	-4.78	8.11	-5.27	28.6	6.35	-1.24	5.75	-36.2	6.45	11.1	-5.72
CN(C)[C@@H]1CCN(C(=O)c2ccsc2)[C@H]1Cc1cnn(C)c1	-3.13	0	12.6	1.61	-3.15	-1.63	12.2	4.21	3.19	-1.28	2.12
CS(=O)(=O)NC1CCCN(C(=O)NCc2cccnc2)C1 (configuration not stated)	-2.71	15.6	3.96	1.09	2.25	1.9	14.2	-2.36	7.62	18.8	-11.9
